# Data: PubChem BioAssay AID624417 (National Center for Advancing Translational Sciences (NCATS), 2012)
# The whole screen tested about 410,000 compounds, of which about 6,400 (1.6%) were called active. Not shown: some 20% with an inconclusive outcome. This excerpt belongs to a sample that is enriched for actives. Values without a mark were called inactive. The call rests on the fitted dose curve; in most records, active means well fitted inhibition curve with a large enough effect; inconclusive means small, poorly fitted or top-dose-only effect; inactive means no such curve, though single readings can be large or run the other way.
# Target: Glucagon-like peptide 1 receptor (Homo sapiens) (UniProt P43220)
# Assay: qHTS of GLP-1 Receptor Inverse Agonists (Inhibition Mode); further: nearly all actives have a fitted effect of over 55% in size
# Settings: HEK293 GLP-1R CRE-luciferase, luminescence, 24 h, GLP-1R form is constitutively active; series mostly up to 38.3 µM; activity change, negative = inhibition: at the top concentration
# Procedure, shortened: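 Inverse agonism was detected as reduced cAMP-driven luciferase luminescence after 24 h compound treatment. The cells were HEK293 clones expressing constitutively active human GLP-1R with the reporter. Reporter-only and GPR119 cell lines served as counterscreen controls.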
# On the % scale 0 is the no-effect control and ±100 the full control effect; potency means the concentration at half of the fitted maximal effect.
# Chain of Glucagon-like peptide 1 receptor (Homo sapiens) (P43220 whole entry, looked up): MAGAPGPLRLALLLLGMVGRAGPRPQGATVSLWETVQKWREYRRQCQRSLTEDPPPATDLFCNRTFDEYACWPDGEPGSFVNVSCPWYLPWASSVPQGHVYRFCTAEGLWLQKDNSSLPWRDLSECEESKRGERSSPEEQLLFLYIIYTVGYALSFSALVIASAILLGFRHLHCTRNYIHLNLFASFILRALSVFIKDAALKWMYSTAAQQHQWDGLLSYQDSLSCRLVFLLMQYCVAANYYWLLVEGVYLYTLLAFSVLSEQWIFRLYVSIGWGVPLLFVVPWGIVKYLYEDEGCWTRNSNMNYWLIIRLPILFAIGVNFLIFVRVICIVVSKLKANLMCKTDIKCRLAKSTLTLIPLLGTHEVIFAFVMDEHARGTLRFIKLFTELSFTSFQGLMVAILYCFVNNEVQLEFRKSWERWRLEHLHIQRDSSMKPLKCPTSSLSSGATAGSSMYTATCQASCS
SMILES,"activity change, negative = inhibition [%]",Potency
COc1cc(C=O)c(Br)cc1OCC(=O)NCc1ccccc1,-19.7,–
COc1ccc(CSc2nc(N3CCOCC3)c3c(c2C#N)CC(C)(C)OC3)cc1,-7.76,–
COc1ccc(CC(N)c2csc(NC(=O)NC(c3ccccc3)c3ccccc3)n2)cc1 (configuration not stated),-7.52,–
CCCNC(=O)c1cc(C2CCCCN2C(=O)OC)on1 (configuration not stated),33.7,–
Cc1cccc(C)c1OCC(O)CN1CCCCC1 (configuration not stated),-1.02,–
Cc1ccc(Oc2nc(-c3ccccn3)nc3ccccc23)cc1,–,5.01 µM (active)
CCCN(CC(=O)Nc1ccccc1C)C(=O)c1cc(=O)[nH]c2ccccc12,0.788,–
OCCN1CCN(c2nnc(-c3ccccc3)c3ccccc23)CC1,-8.64,–
CCOc1ccc(S(=O)(=O)NCCC(=O)NNC(=O)c2ccc(F)cc2)cc1,-3.11,–
O=C(NCc1ccccn1)[C@@H]1CCCN1C(=O)[C@@H]1CCCN1C(=O)c1ccccc1,21,–
Cc1ccc(S(=O)(=O)N2C[C@]3(O)C[C@@H]4C(=O)N(c5ccccc5)C(=O)[C@@H]4C[C@]3(OC(=O)NC3CC3)C2)cc1,6.42,–
O=C1c2ccccc2C(=O)N1Cc1cc(-c2ccccc2Cl)no1,9.44,–
CCOc1nc(NCCN2CCOCC2)nc(Nc2ccc(C)cc2)n1,9,–
CCN(CCN(C)C)C(=O)c1ccc2nc(C)c(N(C)C(=O)CCc3ccccc3)n2c1,12.2,–
O=C(C[C@H]1CC[C@H]2[C@@H](COC[C@H](O)CN2C(=O)c2ccccn2)O1)N1CCN(c2ccccc2)CC1,0.39,–
COc1ccc(C2(c3ccc(OC)cc3)NC(=O)N(CC(=O)Nc3cc(C)on3)C2=O)cc1,-19,–
C[C@H]1CN([C@@H](C)CO)C(=O)CCCn2cc(nn2)CO[C@@H]1CN(C)S(=O)(=O)c1ccc(-c2ccccc2)cc1,34,–
CCC1NC(=O)c2cccnc2-n2c1nc1ccc(C)cc1c2=O (configuration not stated),-5.41,–
O=C(CSCc1ccc(Cl)cc1)N1CCN(Cc2ccc3c(c2)OCO3)CC1,–,10 µM (active)
O=C(Nc1ccc(OCCO)cc1)c1csc([C@H]2C[C@H](O)[C@@H](CO)O2)n1,14.8,–
CC(=O)C[C@@H]1OC[C@H](C)N1S(=O)(=O)c1ccc(C)cc1,0.373,–
CCOc1ccc2[nH]c(=S)sc2c1,14.3,–
COc1ccc(CN2C[C@H]3CON(C)[C@H]3C[C@H]2c2ccc(-c3cccc(F)c3)cc2)cc1,11.3,–
CC1(C(=O)NCc2ccccc2)CSCC(=O)N1CCCn1ccnc1 (configuration not stated),0.0455,–

SMILES,"activity change, negative = inhibition [%]",Potency
Cc1ccc2nc(N(CCN(C)C)C(=O)C3=COCCO3)sc2c1,-23.3,–
CCCC(=O)N1CCC1(C)C(=O)Nc1ccc(-n2cncn2)cc1 (configuration not stated),14.1,–
Cc1ccc(C2(c3ccc(C)cc3)NC(=O)N(Cc3c(C)noc3C)C2=O)cc1,–,10 µM (active)
COc1ccc(C(=O)OCC(=O)N2CC(=O)Nc3ccccc32)cc1Br,17.7,–
Cc1ccc(S(=O)(=O)N(CC(=O)N2CCc3ccccc3C2)c2cccc(Cl)c2)cc1,–,8.91 µM (active)
OC(COc1ccc(Br)cc1)CN1CCCC1 (configuration not stated),-28.2,–
Cc1csc(=O)n1CCC(=O)OCC(=O)Nc1ccc(N2CCOCC2)cc1,1.06,–
CCCS(=O)(=O)N1CCC(CCOc2ccccc2)(C(=O)OCC)CC1,-4.3,–
O=C1OCCC1=COCCCCOC=C1CCOC1=O,10.1,–
O=C(Nc1ccc(Br)cc1)c1ccc(Br)c(S(=O)(=O)NCc2ccccc2)c1,–,10 µM (active)
COc1ccc(C(C(=O)Nc2c(C)cccc2C)N2CCN(c3ccc(C)cc3)CC2)cc1 (configuration not stated),3.35,–
COc1ccc(NC(=O)N(C)C[C@H]2Oc3ncc(C#C[C@@H](C)O)cc3C(=O)N([C@H](C)CO)C[C@H]2C)cc1,19.3,–
Cc1ccc(NC(=O)COC(=O)CN2CCSC2=O)cc1F,4.88,–
CC(=O)Nc1ccc(CNc2nc(NCCN(C)C)nc3cc(-c4ccccc4)sc23)cc1,-27.5,–
CC1C(=O)N(Cc2cn(CC3CCCCC3)nn2)CCS(=O)(=O)N1Cc1ccc(-c2cccc(N(C)C)c2)cc1 (configuration not stated),-14,–
Cc1cc(C(=O)N2CCCC2(C)C(=O)O)c(C)o1 (configuration not stated),25.9,–
O=C(NN=Cc1ccccc1O)NN=Cc1ccccc1O,-23.4,–
CCC(C)CN1C(=O)CN(S(C)(=O)=O)CC1(C)C(=O)Nc1ccc2c(c1)OCCO2 (configuration not stated),21.8,–
O=S(=O)(c1ccccc1)N1CCc2ccccc21,-1.14,–
COC(=O)c1ccc(CN2C(=O)NC(c3ccccc3)(c3ccccc3)C2=O)o1,-15.6,–
CCN([C@H](CO)C(C)C)S(=O)(=O)c1ccccc1Br,-6.5,–
CCOC(=O)N/N=C/c1cn(Cc2ccccc2Cl)c2ccccc12,–,7.94 µM (active)
CC(C)(C)c1nc2ccccc2c(=O)n1N1C(=O)c2ccccc2C1=O,–,10 µM (active)
